From ChEMBL document CHEMBL1157539, “Thousands of chemical starting points for antimalarial lead identification” (Nature, 2010)

test system: Plasmodium falciparum; experiment: GSK_TCMDC: Inhibition of Plasmodium falciparum 3D7 in whole red blood cells, using parasite LDH activity as an index of growth. Test compounds present at 2uM; format: functional

Row | Compound | Inhibition [%]
1 | N#Cc1ccc(N(CCOC(=O)c2ccc(Br)s2)Cc2ccccc2C(F)(F)F)cc1C(F)(F)F | 82
2 | CCOc1cc(C)ccc1C1CCN(CCCCNC(=O)c2ccc(NC(=O)c3cc(Cl)cc(Cl)c3)cc2)CC1 | 99
3 | CN1CCC(C(=O)Nc2ccc(-c3ccc(-c4nc5ccccc5[nH]4)s3)cc2)CC1 | 99
4 | CC(Oc1ccc(Cl)cc1Cl)c1nc(-c2ccc(NC(=O)c3ccco3)cc2)no1 (stereo not given) | 92
5 | CCc1c(CCNCCCCCCNCc2ccc3c(c2CC)OCO3)ccc(OC)c1OC.Cl | 100
6 | CCNc1cc(C(=O)N[C@@H](Cc2ccccc2)[C@H](O)CN[C@H](C)c2ccccc2)cc(N2CCCC2=O)c1 | 97
7 | N#Cc1ccccc1C1CCN(C2CCC(Nc3cc(-c4cccnc4)ccn3)CC2)CC1 (stereo not given) | 100
8 | CS(=O)(=O)CCNCc1cccc(-c2cc3c(Nc4ccc5c(cnn5Cc5ccccc5)c4)ncnc3s2)c1.O=C(O)C(F)(F)F | 100
9 | COc1ccc(Nc2ncc3c(-c4cccc(NC(=O)Cc5cccc(F)c5)c4)c[nH]c3n2)cc1OC | 100
10 | O=C(Cc1c[nH]cn1)Nc1cccc(-c2ccc(-c3nc4cc(C(F)(F)F)ccc4[nH]3)cc2)c1 | 100
11 | CCNc1cc(C(=O)N[C@@H](Cc2ccccc2)[C@H](O)CNC23CCC(CC2)CC3)cc(N2CCCCS2(=O)=O)c1.Cl | 99
12 | Clc1cccc(Nc2ccc3c(N4CCCCC4)ncnc3n2)c1 | 97
13 | COc1ccc(-c2nnc(Sc3ccc(C#N)c([N+](=O)[O-])c3)n2CCC(C)C)cc1 | 89
14 | O=C(C=Cc1ccc(-c2nc3ccccc3[nH]2)cc1)NC1CCN(Cc2ccccc2)CC1 | 99
15 | O=[N+]([O-])c1cccc(Nc2nccc(-c3cnn4ncccc34)n2)c1 | 87
16 | Cl.Oc1ccc(Nc2nc(NCC3CCCO3)c3ccccc3n2)cc1 (stereo not given) | 100
17 | O=C(Nc1cccc(C(F)(F)F)c1)c1cccc(S(=O)(=O)NCC2CCCN2CC2CCCCC2)c1.O=C(O)C(F)(F)F (stereo not given) | 97
18 | Cc1ccc2nc(C)cc(N/N=C/c3ccc([N+](=O)[O-])o3)c2c1 | 100
19 | COc1cc(-c2nnc(SCC(=O)Nc3cc(C)on3)n2C)cc(OC)c1O | 89
20 | CC(C)(C(=O)Nc1ccc(C2CCC(NCC3CC3)CC2)c(Cl)c1)c1cccc(OC(F)F)c1 (stereo not given) | 99

Row | Compound | Inhibition [%]
21 | COc1ccc(-c2nc(NC(=O)CS(=O)(=O)c3ccc(OC)cc3)sc2C)cc1 | 95
22 | O=C(O)C(F)(F)F.O=S(=O)(NCCN1CCCC1)c1cccc(-c2ccc(CNCc3ccccc3)cc2)c1 | 95
23 | Cn1cccc1C(=O)Nc1cccc(-c2nn3ccccc3c2-c2ccnc(Nc3ccc4c(c3)OCCO4)n2)c1 | 95
24 | CCN(CC)c1ccc(C(c2ccc(N(CC)CC)cc2)c2cccc([N+](=O)[O-])c2)cc1 | 91
25 | Cc1ccc(NC(=O)c2ccc3nccnc3c2)cc1OC1CCN(Cc2ccc(F)cc2)CC1.O=C(O)C(F)(F)F | 87
26 | COc1ccccc1C1CN(Cc2coc3ccccc3c2=O)Cc2ccccc2O1 (stereo not given) | 87
27 | Br.CCCCCCCCn1c2c(c(=N)c3c1CCC3)CCCC2 | 100
28 | CCc1ccc(C2CCN(CCCCNC(=O)c3ccc(-c4ccc(C#N)cc4)cc3)CC2)c(OCCO)c1.Cl | 94
29 | COc1ccc2ncc(Cl)c([C@H](O)CN3CCC(NCc4cc5c(cn4)OCCO5)CC3)c2c1.Cl | 100
30 | Cc1ccc(-c2nnc(Nc3ccc(OCC(N)=O)cc3)c3ccccc23)cc1S(=O)(=O)NCC1CCCO1 (stereo not given) | 92
31 | Cl.Clc1ccc(CCNCCCCCCNCCc2ccc3c(c2)OCO3)cc1 | 91
32 | COc1ccc(-c2ccc(CNC(=O)c3cccc(C#N)c3)c(F)c2)cc1CN1CCCN(C)CC1.O=C(O)C(F)(F)F | 99
33 | O=C(CCCCCNC(=O)c1ccc(O)c(-c2ccc(Cl)c(Cl)c2)c1)NCCN1CCCC1 | 90
34 | O=C(NC1CCCCC1)N(Cc1ccccc1-c1ccc(CNCCc2ccccc2)cc1)C1CCN(Cc2ccccc2)CC1.O=C(O)C(F)(F)F | 90
35 | Cc1cc(N2CCCC2=O)ccc1-c1ccc(C(=O)N2CCC(Oc3cccc(Cl)c3)CC2)cc1 | 99
36 | Cl.N=C(N)Nc1cccc(NC(=O)Nc2cccc(NC(=N)N)c2)c1 | 87
37 | Cl.N=C(N)NN=Cc1ccc2c(c1)Cc1ccccc1-2 | 100
38 | CCCCCN1CCC(NS(=O)(=O)c2ccc(C(=O)Nc3cccc(C(F)(F)F)c3)cc2)C1.O=C(O)C(F)(F)F (stereo not given) | 94
39 | COc1ccc2ncc(F)c([C@H](O)CN3CCC(NCc4ccc5c(c4)OCCO5)CC3)c2c1.Cl | 100
40 | CNC(=O)c1cnc(Nc2ccc(N3CCOCC3)cc2)nc1Nc1cccc(O)c1.O=C(O)C(F)(F)F | 90
